Source: PubChem
PHOSPHO1 block: PHOSPHO1 (human) inhibition; Q8TCT1; recombinant PHOSPHO1, absorbance phosphatase assay; inhibition, % at 13.3 µM; actives 1.1% (n = 290,000); AID 1565; in the data active = inhibition above about 60%
Target sequence (Q8TCT1 whole entry, looked up): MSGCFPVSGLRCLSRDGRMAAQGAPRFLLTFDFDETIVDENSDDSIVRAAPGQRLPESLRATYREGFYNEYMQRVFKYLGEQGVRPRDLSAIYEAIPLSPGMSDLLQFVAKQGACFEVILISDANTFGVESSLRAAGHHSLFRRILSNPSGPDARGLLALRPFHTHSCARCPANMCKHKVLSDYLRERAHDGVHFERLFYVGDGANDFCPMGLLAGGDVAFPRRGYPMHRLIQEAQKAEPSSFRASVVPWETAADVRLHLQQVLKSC
G6PDH CS: L. mesenteroides G6PDH inhibition counter-screen; Purified L. mesenteroides G6PDH, diaphorase/resazurin coupled fluorescence, 45 min; inhibition, % at 5 µM; actives 0.12% (n = 200,000); in the data active = inhibition above about 50%
HDAC3 inhib: human HDAC3 inhibition. recombinant HDAC3, fluorogenic peptide/trypsin coupled, fluorescence. actives 0.15% (n = 320,000). inhibition, % at 8.3 µM. O15379. AID 2718; in the data active = inhibition above about 26%, passing the limit was not always enough
PfM18AAP inh: blocks P. falciparum M18 aspartyl aminopeptidase; recombinant PfM18AAP, H-Glu-NHMec fluorogenic cleavage; inhibition, % at 7.35 µM; actives 1.2% (n = 290,000); AID 1822;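 active = inhibition above the campaign mean inhibition over all tested compounds plus 3 SD, cut at about 28% in these data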;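 also: 0% = plate median of test compound wells and 100% = 2 mM ZnCl2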
UBC9 SUMO inh: inhibitors of human SUMOylation (UBC9); AID 2006; inhibition, % at 35 µM; actives 0.36% (n = 290,000); HTRF SUMOylation assay, SAE1/SAE2 + UBC9, in vitro; P63279; in the data active = inhibition above about 50%, passing the limit was not always enough
Target sequence (P63279 whole entry, looked up): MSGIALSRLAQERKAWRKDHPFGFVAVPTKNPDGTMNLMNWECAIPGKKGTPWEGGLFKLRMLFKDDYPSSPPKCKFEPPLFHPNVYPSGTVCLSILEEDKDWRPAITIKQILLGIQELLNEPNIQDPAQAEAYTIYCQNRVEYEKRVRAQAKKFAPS
p97 ATPase inh: blocks human p97 ATPase activity | P55072 | recombinant p97 ATPase, Kinase-Glo ATP luminescence, 3 h | inhibition, % at 8 µM | actives 0.42% (n = 220,000) | AID 1481; in the data active = inhibition above about 15%;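 also: 0% = DMSO vehicle and 100% = wells lacking enzyme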
* = called active by the depositor. Shown are actives, neighbours in structure and some others; about 2.5% of the full set was active somewhere.

How did CCOC(=O)c1c(NC(=O)CN2C(=O)NC3(CCCC3)C2=O)sc(C)c1CC do in these assays?
HDAC3 inhib: 12

What do the screens show for `C=CCc1cccc(/C=N/NC(=O)C[n+]2ccccc2)c1O`?
PHOSPHO1 block: 42; HDAC3 inhib: 2; PfM18AAP inh: 29*; UBC9 SUMO inh: 11

How did O=C(O)c1ccc(/C=N/n2cc(-c3ccccc3)[nH]c2=S)cc1 do in these assays?
PHOSPHO1 block: 97*; HDAC3 inhib: 9; PfM18AAP inh: 48*; UBC9 SUMO inh: 9; p97 ATPase inh: 9

Results for CCOC(=O)Cc1csc(NC(=O)CN2CCCCC2)n1 ?
PHOSPHO1 block: 25; HDAC3 inhib: -11; PfM18AAP inh: -2; UBC9 SUMO inh: 10

Results for COc1ccc(-c2cc(C(=O)Nc3ccc(C)c(C)c3)no2)cc1 ?
PHOSPHO1 block: 61*; HDAC3 inhib: -8; PfM18AAP inh: -1; UBC9 SUMO inh: 15

How did Nc1c(-c2ccccc2)cnc2ncnn12 do in these assays?
PHOSPHO1 block: -4; G6PDH CS: 3; HDAC3 inhib: -6; PfM18AAP inh: -15; UBC9 SUMO inh: 32; p97 ATPase inh: -8

What do the screens show for `CC1CCc2c(nc3nc[nH]n3c2=O)C1` (configuration not stated)?
PHOSPHO1 block: 0; G6PDH CS: -1; HDAC3 inhib: -2; PfM18AAP inh: 16; UBC9 SUMO inh: 9; p97 ATPase inh: 3

What do the screens show for `CN(c1ccccc1)S(=O)(=O)c1nnc(NC(=O)C2CCCCC2)s1`?
PHOSPHO1 block: 70*; HDAC3 inhib: 2; PfM18AAP inh: 4; UBC9 SUMO inh: 17

Results for CCN(CC(=O)NCc1cccs1)C(=O)c1cccc(S(=O)(=O)N2CC(C)OC(C)C2)c1 (configuration not stated) ?
HDAC3 inhib: -11

Results for COc1ccccc1NC(=O)CSc1ncn[nH]1 ?
PHOSPHO1 block: -7; G6PDH CS: 6; HDAC3 inhib: -4; PfM18AAP inh: 4; UBC9 SUMO inh: 18; p97 ATPase inh: -1

Results for CCOc1cc(/C=N/NC(=O)COc2ccc(C)cc2)ccc1OC(=O)c1cccs1 ?
PHOSPHO1 block: 60*; G6PDH CS: 4; HDAC3 inhib: 0; PfM18AAP inh: 1; UBC9 SUMO inh: 11; p97 ATPase inh: 5

Results for OCCN1CCN(Cc2cc(Cl)c3cccnc3c2O)CC1 ?
PHOSPHO1 block: 26; G6PDH CS: 53*; HDAC3 inhib: 2; PfM18AAP inh: 24; UBC9 SUMO inh: -44; p97 ATPase inh: 5

How did CCN(CC)CCNC(=O)c1cc(Br)c(N)cc1OC do in these assays?
HDAC3 inhib: -5

Results for CCn1c(N2CCN(CC(=O)c3c(C)n(C)c4ccccc34)CC2)nc2c1c(=O)[nH]c(=O)n2C ?
PHOSPHO1 block: 92*; G6PDH CS: -3; HDAC3 inhib: 1; PfM18AAP inh: -1; UBC9 SUMO inh: 6; p97 ATPase inh: 4

What do the screens show for `CN(C)c1ccc(N=Cc2nc(-c3ccccc3)oc2O)cc1`?
PHOSPHO1 block: 24; G6PDH CS: 1; HDAC3 inhib: 13; PfM18AAP inh: 9; UBC9 SUMO inh: 17; p97 ATPase inh: 2

Results for O=C(CN(C(=O)CCC(=O)Nc1ccccn1)c1ccc(F)cc1)NCCc1ccccc1 ?
PHOSPHO1 block: 11; HDAC3 inhib: 3; PfM18AAP inh: 2; UBC9 SUMO inh: 1

Results for COc1ccc(N2CCC(CNS(=O)(=O)c3cccc(C(F)(F)F)c3)C2)cc1 (configuration not stated) ?
PHOSPHO1 block: 79*; G6PDH CS: -15; HDAC3 inhib: 9; PfM18AAP inh: 6; UBC9 SUMO inh: -13; p97 ATPase inh: -6

Results for COc1ccc2ccccc2c1C1CC(=O)N2CN(Cc3ccco3)CSC2=C1C#N (configuration not stated) ?
PHOSPHO1 block: 72*; G6PDH CS: 16; HDAC3 inhib: 44*; PfM18AAP inh: 22; UBC9 SUMO inh: 9; p97 ATPase inh: -5

What do the screens show for `O=C(NN=C1CCCCCCC1)c1ccc(F)cc1`?
PHOSPHO1 block: -4; G6PDH CS: -2; HDAC3 inhib: -8; PfM18AAP inh: -1; UBC9 SUMO inh: -3; p97 ATPase inh: 1

Results for O=C1NN(c2ccccc2)C(=O)/C1=C\c1ccc2c(c1)OCO2 ?
PHOSPHO1 block: 34; HDAC3 inhib: 9; PfM18AAP inh: 29*; UBC9 SUMO inh: 8

What do the screens show for `CCN(CC)C(=O)CSc1nnc(-c2ccccc2)n1N`?
PHOSPHO1 block: 9; G6PDH CS: 0; HDAC3 inhib: -2; PfM18AAP inh: 5; UBC9 SUMO inh: 16; p97 ATPase inh: -2

What do the screens show for `O=C(Nc1nc(=O)c2ccccc2s1)c1ccc(Cl)cc1`?
PHOSPHO1 block: 24; G6PDH CS: -27; HDAC3 inhib: -2; PfM18AAP inh: 30*; UBC9 SUMO inh: -15; p97 ATPase inh: -6

What do the screens show for `CCCCn1c(-c2csc3c2CCCC3)n[nH]c1=S`?
PHOSPHO1 block: 100*; G6PDH CS: -3; HDAC3 inhib: 1; PfM18AAP inh: 3; UBC9 SUMO inh: 11; p97 ATPase inh: -3

What do the screens show for `CC1=CC(C)(C)N(C(=O)CN2C(=O)CCC2=O)c2ccc(C)cc21`?
PHOSPHO1 block: 45; G6PDH CS: 4; HDAC3 inhib: 5; PfM18AAP inh: 4; UBC9 SUMO inh: -8; p97 ATPase inh: 5

Results for Cc1ccc(C)c(-c2nc3ccc(N)cc3[nH]2)c1 ?
PHOSPHO1 block: 19; G6PDH CS: -19; HDAC3 inhib: -141; PfM18AAP inh: -1; UBC9 SUMO inh: 50*; p97 ATPase inh: 3

What do the screens show for `Cc1cc(C(=O)CSc2nnc(Nc3ccccc3)s2)c(C)n1CC1CCCO1` (configuration not stated)?
PHOSPHO1 block: 90*; G6PDH CS: 2; HDAC3 inhib: 0; PfM18AAP inh: 10; UBC9 SUMO inh: 4; p97 ATPase inh: 1

What do the screens show for `CCC1=[N+](C)CCn2c(C)ccc21`?
PHOSPHO1 block: 69*; G6PDH CS: 0; HDAC3 inhib: 5; PfM18AAP inh: 15; UBC9 SUMO inh: 19; p97 ATPase inh: 3

What do the screens show for `CCc1ccc2[nH]c(=O)c(C(c3nnnn3CCOC)N3CCN(c4ccccc4)CC3)cc2c1` (configuration not stated)?
PHOSPHO1 block: 86*; G6PDH CS: 5; HDAC3 inhib: 6; PfM18AAP inh: 8; UBC9 SUMO inh: 17; p97 ATPase inh: 2

Results for NC(=O)C[n+]1cccc2ccccc21 ?
PHOSPHO1 block: 94*; G6PDH CS: 0; HDAC3 inhib: 6; PfM18AAP inh: -3; UBC9 SUMO inh: 30; p97 ATPase inh: 2
